Activity calls are given as the source filed them. Rule for the calls: active = hit-call score of the fitted dose curve at least 0.9, where 1 is the maximum; inactive = score below 0.9.
Experiments:
[1] = BSK_CASM3C_SRB: Viability Assessment in the BioMAP Diversity Plus: CASM3C Assay (AID 2283050); details: primary human coronary artery smooth muscle cells;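 note: cells exposed to compound for 24 h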
[2] = read-out: Thrombomodulin, THBD (gene 7056); test: BSK_CASM3C_Thrombomodulin: BioMAP Diversity Plus: CASM3C Assay for Thrombomodulin Biomarker Activity (AID 2283051); details: primary human coronary artery smooth muscle cells; actives raise or lower the signal;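 note: thrombomodulin protein level measured by ELISA 24 h after dosing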
[3] = read-out: Tissue Factor, F3 (gene 2152); test: BSK_CASM3C_TissueFactor: BioMAP Diversity Plus: CASM3C Assay for Tissue Factor Biomarker Activity (AID 2283052); details: primary human coronary artery smooth muscle cells; actives raise or lower the signal;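 note: cell surface tissue factor protein level read by ELISA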
[4] = read-out: Interferon-gamma inducible Protein 10 (IP10), CXCL10 (gene 3627); test: BSK_hDFCGF_IP10: BioMAP Diversity Plus: hDFCGF Assay for Interferon-gamma inducible Protein 10 (IP10) Biomarker Activity (AID 2283053); details: primary human foreskin fibroblasts; actives raise or lower the signal
Procedure, shortened: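 Primary human foreskin fibroblasts exposed to chemicals for 24 h. IP-10 measured by ELISA; changes fitted bidirectionally against DMSO baseline.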

[5] = read-out: Urokinase-type plasminogen activator receptor (uPAR), PLAUR (gene 5329); test: BSK_CASM3C_uPAR: BioMAP Diversity Plus: CASM3C Assay for Urokinase-type plasminogen activator receptor (uPAR) Biomarker Activity (AID 2283054); details: primary human coronary artery smooth muscle cells; actives raise or lower the signal;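 note: cell-surface uPAR protein level quantified by ELISA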
[6] = read-out: Vascular cell adhesion molecule 1 (VCAM1), VCAM1 (gene 7412); test: BSK_CASM3C_VCAM1: BioMAP Diversity Plus: CASM3C Assay for Vascular cell adhesion molecule 1 (VCAM1) Biomarker Activity (AID 2283055); details: primary human coronary artery smooth muscle cells; actives raise or lower the signal;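 note: VCAM-1 protein level quantified by ELISA on the cells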
[7] = read-out: Epidermal growth factor receptor (EGFR), EGFR (gene 1956); test: BSK_hDFCGF_EGFR: BioMAP Diversity Plus: hDFCGF Assay for Epidermal growth factor receptor (EGFR) Biomarker Activity (AID 2283057); details: primary human foreskin fibroblasts; actives raise or lower the signal
Procedure, shortened: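 Primary human foreskin fibroblasts (hDFCGF system), sampled 24 h after dosing; EGFR quantified by ELISA. Bidirectional fit relative to DMSO baseline; SRB total-protein staining in parallel cultures for cytotoxicity.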

[8] = BSK_hDFCGF_Proliferation: Cell Proliferation Assessment in the BioMAP Diversity Plus: hDFCGF Assay (AID 2283059); details: primary human foreskin fibroblasts;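 note: curves fitted for both rise and fall of signal versus DMSO baseline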
Procedure, shortened: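 Sub-confluent human foreskin fibroblast cultures receive test chemical […]. Relative cell number is quantified by sulforhodamine B staining (0.1%, after 10% TCA fixation) at 560 nm, with bidirectional fitting referenced to DMSO.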

[9] = read-out: Macrophage colony-stimulating factor (MCSF), CSF1 (gene 1435); test: BSK_hDFCGF_MCSF: BioMAP Diversity Plus: hDFCGF Assay for Macrophage colony-stimulating factor (MCSF) Biomarker Activity (AID 2283060); details: primary human foreskin fibroblasts; actives raise or lower the signal
Procedure, shortened: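 M-CSF levels, determined by ELISA, are taken at 24 h after dosing human skin fibroblasts. Responses in either direction are fitted with DMSO serving as the baseline.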

[10] = BSK_hDFCGF_SRB: Viability Assessment in the BioMAP Diversity Plus: hDFCGF Assay (AID 2283061); details: primary human foreskin fibroblasts;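 note: cells exposed to compound for 24 h before the read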
Procedure, shortened: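 Cells were dosed with test chemical, cultured 24 h, fixed with 10% TCA, then stained with 0.1% SRB and read at 560 nm. The fibroblasts were human foreskin primary cells, and DMSO served as baseline.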

[11] = read-out: Monokine induced gamma interferon (MIG), CXCL9 (gene 4283); test: BSK_hDFCGF_MIG: BioMAP Diversity Plus: hDFCGF Assay for Monokine induced gamma interferon (MIG) Biomarker Activity (AID 2283063); details: primary human foreskin fibroblasts; actives raise or lower the signal
Procedure, shortened: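 MIG signal, determined by ELISA, reflects 24 h chemical exposure of human skin primary fibroblasts. DMSO serves as negative control and baseline.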

[12] = read-out: Matrix Metallopeptidase 1 (MMP1), MMP1 (gene 4312); test: BSK_hDFCGF_MMP1: BioMAP Diversity Plus: hDFCGF Assay for Matrix Metallopeptidase 1 (MMP1) Biomarker Activity (AID 2283064); details: primary human foreskin fibroblasts; actives raise or lower the signal
Procedure, shortened: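 Primary human foreskin fibroblasts in the hDFCGF system were dosed with test chemical, and MMP1 was measured by ELISA 24 h later. Values come from bidirectional curve fitting against the DMSO baseline.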

[13] = read-out: Vascular cell adhesion molecule 1 (VCAM1), VCAM1 (gene 7412); test: BSK_hDFCGF_VCAM1: BioMAP Diversity Plus: hDFCGF Assay for Vascular cell adhesion molecule 1 (VCAM1) Biomarker Activity (AID 2283065); details: primary human foreskin fibroblasts; actives raise or lower the signal;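 for AC50: VCAM-1 protein level quantified by ELISA after 24 h chemical exposure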
Procedure, shortened: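 Cells are dosed, cultured for 24 h, then VCAM-1 is quantified by ELISA; signal increases and decreases are both fitted relative to DMSO.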

[14] = read-out: Plasminogen activator inhibitor-1 (PAI1), SERPINE1 (gene 5054); test: BSK_hDFCGF_PAI1: BioMAP Diversity Plus: hDFCGF Assay for Plasminogen activator inhibitor-1 (PAI1) Biomarker Activity (AID 2283066); details: primary human foreskin fibroblasts; actives raise or lower the signal
Procedure, shortened: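 Human foreskin fibroblast primary cells, 24 h chemical exposure; PAI-1 measured by ELISA. Bidirectional fitting relative to DMSO; parallel cultures stained with SRB for total protein to flag overt cytotoxicity.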

[15] = read-out: Intercellular Adhesion Molecule 1 (ICAM1), ICAM1 (gene 3383); test: BSK_KF3CT_ICAM1: BioMAP Diversity Plus: KF3CT Assay for Intercellular Adhesion Molecule 1 (ICAM1) Biomarker Activity (AID 2283067); details: primary human keratinocytes with fibroblasts; actives raise or lower the signal
Procedure, shortened: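 Dose the keratinocyte/fibroblast co-culture, wait 24 h, measure ICAM-1 by ELISA, then fit increases or decreases against DMSO. Cytotoxicity is checked in parallel cultures by SRB total-protein staining.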

[16] = read-out: Interferon-gamma inducible Protein 10 (IP10), CXCL10 (gene 3627); test: BSK_KF3CT_IP10: BioMAP Diversity Plus: KF3CT Assay for Interferon-gamma inducible Protein 10 (IP10) Biomarker Activity (AID 2283068); details: primary human keratinocytes with fibroblasts; actives raise or lower the signal
Procedure, shortened: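 ELISA read-out of IP-10 after 24 h chemical dosing of human skin primary co-culture (keratinocytes, foreskin fibroblasts). Gain or loss of signal relative to DMSO, bidirectional curve fit.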

[17] = BSK_KF3CT_SRB: Viability Assessment in the BioMAP Diversity Plus: KF3CT Assay (AID 2283069); details: primary human keratinocytes with fibroblasts;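 note: total protein by sulforhodamine B staining as a cytotoxicity measure; fitted for both signal gain and loss against DMSO baseline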
Procedure, shortened: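 Human primary keratinocyte plus foreskin fibroblast co-culture exposed to chemicals for 24 h. Total protein measured by 0.1% sulforhodamine B staining after 10% TCA fixation, read at 560 nm; bidirectional fitting versus DMSO baseline.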

[18] = read-out: TIMP metallopeptidase inhibitor 1 (TIMP1), TIMP1 (gene 7076); test: BSK_hDFCGF_TIMP1: BioMAP Diversity Plus: hDFCGF Assay for TIMP metallopeptidase inhibitor 1 (TIMP1) Biomarker Activity (AID 2283062); details: primary human foreskin fibroblasts; actives raise or lower the signal
Procedure, shortened: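 Fibroblasts from human foreskin are treated with test chemical and harvested at 24 h. TIMP-1 is quantified by ELISA, and gain or loss of signal is scored against DMSO.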

[19] = read-out: Interleukin-8 (IL8), CXCL8 (gene 3576); test: BSK_hDFCGF_IL8: BioMAP Diversity Plus: hDFCGF Assay for Interleukin-8 (IL8) Biomarker Activity (AID 2283058); details: primary human foreskin fibroblasts; actives raise or lower the signal
Procedure, shortened: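 IL-8 levels from compound-treated primary human fibroblasts were read by ELISA at 24 h, with DMSO serving as baseline for bidirectional fitting.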

Measured: AC50

CCCCCCCCCCCC(=O)N(C)CC(=O)O
not listed: [18] | [19]
inactive: all other assays above

Cc1ccc([N+](=O)[O-])cc1N
not listed: [19]
inactive: all other assays above

COc1ccc(C(=O)c2ccccc2)c(O)c1
active: [3] 20 µM
not listed: [18] | [19]
inactive: all other assays above

CC/C=C\C/C=C\C/C=C\CCCCCCCC(=O)OC
inactive: [7]
active: [1] 15.2 µM | [2] 36.2 µM | [3] 13.9 µM | [4] 10.7 µM | [5] 29.7 µM | [6] 14.8 µM | [8] 1.68 µM | [9] 8.71 µM | [10] 6.53 µM | [18] 10.7 µM | [11] 11.1 µM | [12] 12.3 µM | [13] 8.22 µM | [14] 6.64 µM | [15] 12.3 µM | [16] 20 µM | [17] 20 µM

CC(C)CCCCCOC(=O)CS
active: [14] 9.15 µM
not listed: [18] | [19]
inactive: all other assays above

O=C(O)C(F)(F)C(F)(F)C(F)(F)C(F)(F)C(=O)O
not listed: [18]
inactive: all other assays above

CCCCCCCCC(CO)CCCCCC (stereo not drawn)
active: [8] 4.06 µM | [9] 4.32 µM | [10] 2 µM | [14] 3.75 µM
not listed: [19]
inactive: all other assays above

CCC1(C)C(=O)N(Cl)C(=O)N1Cl (stereo not drawn)
not listed: [18] | [19]
inactive: all other assays above

Cc1c(O)cccc1O
not listed: [18] | [19]
inactive: all other assays above

CC(C)c1cccc(C(C)C)c1N
not listed: [18] | [19]
inactive: all other assays above

C=CC(=O)NC(C)(C)C
not listed: [18] | [19]
inactive: all other assays above

O=C1CCCCCCCCCCC1
not listed: [18]
inactive: all other assays above

Nc1cccc(N)n1
not listed: [18] | [19]
inactive: all other assays above

COC(OC)(C(=O)c1ccccc1)c1ccccc1
not listed: [18] | [19]
inactive: all other assays above
